Results from PubChem BioAssay (Tox21).
Results filed as inconclusive are left out. The source made the active and inactive calls. Unless noted, the call rests on the fitted dose curve.

Columns and labels:
[1] = target: Peroxisome proliferator-activated receptor delta (Homo sapiens) (UniProt Q03181); test: qHTS assay to identify small molecule agonists of the peroxisome proliferator-activated receptor delta (PPARd) signaling pathway (AID 743212)
Procedure, shortened: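 A PPARd-bla HEK293H line with beta-lactamase under an Upstream Activator Sequence is treated with compounds at 37 C. Substrate loading for 2 h at room temperature precedes the fluorescence measurement.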

[2] = qHTS assay to identify small molecule antagonists of the peroxisome proliferator-activated receptor delta (PPARd) signaling pathway - cell viability counter screen (AID 743213; active means well fitted curve in the direction sought with a large enough effect in the repeat runs; an effect the other way counts as inactive or inconclusive; further: nearly all actives have a fitted effect of over 50% in size)
Procedure, shortened: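 Luminescence from CellTiter-Glo, added after the bla read and incubated 30 min at room temperature, gives viability of HEK293H PPARd-bla cells exposed to compounds for 17 h at 37 C with 300 nM L165041.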

[3] = target: Peroxisome proliferator-activated receptor delta (Homo sapiens) (UniProt Q03181); test: qHTS assay to identify small molecule antagonists of the peroxisome proliferator-activated receptor delta (PPARd) signaling pathway (AID 743215; active means well fitted inhibition curve with a large enough effect in the signal ratio in the repeat runs, not every such curve was filed as active; the % refers to the signal ratio;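 further: cells stimulated with agonist L165041 at 300 nM final during compound exposure; series mostly up to about 62 µM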)
Procedure, shortened: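 PPARd-bla HEK293H cells (UAS-bla reporter) preincubated 5 h, then given compound plus 300 nM final L165041 agonist for 17 h at 37 C. Beta-lactamase activity read by LiveBLAzer B/G FRET substrate fluorescence after 2 h at room temperature.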

[4] = target: Bile acid receptor (Homo sapiens) (UniProt Q96RI1); test: qHTS assay to identify small molecule antagonists of the farnesoid-X-receptor (FXR) signaling pathway (AID 743217; active means well fitted inhibition curve with a large enough effect in the signal ratio in the repeat runs, not every such curve was filed as active; the % refers to the signal ratio)
Bile acid receptor (Homo sapiens), sequence (Q96RI1 whole entry, looked up): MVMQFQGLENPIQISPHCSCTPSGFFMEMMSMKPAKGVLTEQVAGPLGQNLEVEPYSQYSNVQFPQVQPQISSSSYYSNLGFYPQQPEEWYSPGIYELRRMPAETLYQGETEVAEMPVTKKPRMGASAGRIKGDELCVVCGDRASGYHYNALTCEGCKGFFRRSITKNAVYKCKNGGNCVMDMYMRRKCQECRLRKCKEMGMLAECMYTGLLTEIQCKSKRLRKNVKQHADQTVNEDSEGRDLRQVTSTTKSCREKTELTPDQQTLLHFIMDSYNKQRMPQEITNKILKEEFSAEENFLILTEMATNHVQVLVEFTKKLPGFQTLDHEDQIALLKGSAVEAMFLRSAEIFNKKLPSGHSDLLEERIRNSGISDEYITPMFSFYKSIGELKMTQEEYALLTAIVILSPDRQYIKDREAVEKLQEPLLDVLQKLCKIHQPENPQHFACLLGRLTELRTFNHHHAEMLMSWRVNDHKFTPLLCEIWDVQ
Procedure, shortened: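 FXR-UAS-bla HEK 293T cells (beta-lactamase reporter) given compound plus chenodeoxycholic acid (50 uM final), 16 h at 37C. LiveBLAzer B/G FRET substrate added for 2 h at room temperature; fluorescence read.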

[5] = target: Bile acid receptor (Homo sapiens) (UniProt Q96RI1); test: qHTS assay to identify small molecule agonists of the farnesoid-X-receptor (FXR) signaling pathway (AID 743220; active means well fitted activation curve with a large enough effect in the signal ratio in the repeat runs, not every such curve was filed as active; the % refers to the signal ratio)
Procedure, shortened: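 Beta-lactamase reporter under UAS control in GeneBLAzer FXR HEK 293T cells (5000/well) measured with LiveBLAzer FRET substrate after 2 h at room temperature. Compound exposure lasted 16 h at 37C.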

[6] = qHTS assay to identify small molecule antagonists of the farnesoid-X-receptor (FXR) signaling pathway - cell viability counter screen (AID 743221; active means well fitted cell-killing curve with a large enough effect in the repeat runs, not every such curve was filed as active; further: nearly all actives have a fitted effect of over 50% in size)
Procedure, shortened: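 Cytotoxicity counter screen run in the FXR-bla reporter wells: HEK 293T cells exposed to compound with 50 uM (final) chenodeoxycholic acid for 16 h, 37 C, then viability measured by CellTiter-Glo luminescence after 30 min, room temperature.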

[7] = qHTS assay to identify small molecule agonists of the vitamin D receptor (VDR) signaling pathway - cell viability counter screen (AID 743224; active means well fitted curve in the direction sought with a large enough effect in the repeat runs; an effect the other way counts as inactive or inconclusive; further: series mostly up to about 63 µM; nearly all actives have a fitted effect of over 50% in size)
Procedure, shortened: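 VDR-bla cells, 4 h after plating, exposed to compounds for 16 h at 37C; viability then read in the same wells as CellTiter-Glo luminescence after 30 min at room temperature, following the bla FRET read.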

[8] = qHTS assay to identify small molecule antagonists of the vitamin D receptor (VDR) signaling pathway - cell viability counter screen (AID 743225; active means well fitted curve in the direction sought with a large enough effect in the repeat runs; an effect the other way counts as inactive or inconclusive; further: nearly all actives have a fitted effect of over 50% in size)
Procedure, shortened: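 Cytotoxicity counter screen read by CellTiter-Glo luminescence (30 min, room temperature) in the same wells as the VDR-bla antagonist readout. HEK 293T VDR-UAS-bla cells had 16 h at 37C with compound and 3 nM (final) 1-alpha,25-dihydroxyvitamin D3, then 2 h with FRET substrate.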

[9] = qHTS assay to identify small molecule agonists of the NFkB signaling pathway (AID 1159509; active means well fitted curve in the direction sought with a large enough effect in the signal ratio in the repeat runs, not every such curve was filed as active; the % refers to the signal ratio; further: series mostly up to about 61 µM)
Procedure, shortened: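 ME-180 NFkB-bla, 2,000 cells/well, overnight plating; cpd pinned in DMSO, 5 h 37 C; B/G FRET substrate 1.5 h RT; ex 405, em 460/530 nm.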

[10] = qHTS assay to identify small molecule agonists of the NFkB signaling pathway - cell viability counter screen (AID 1159515); further: series mostly up to about 61 µM; nearly all actives have a fitted effect of over 55% in size
Procedure, shortened: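 NFkB-bla ME-180 cells, 2,000/well, plated overnight at 37 C; compound added for 5 hr at 37 C. Viability read in the same wells as the bla reporter, by CellTiter-Glo luminescence after 30 min at room temperature.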

[11] = qHTS assay to identify small molecule agonists of the endoplasmic reticulum stress response signaling pathway (AID 1159516; active means well fitted activation curve with a large enough effect in the signal ratio in the repeat runs, not every such curve was filed as active; the % refers to the signal ratio)
Procedure, shortened: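 CellSensor ESRE-bla HeLa cells, 1,500 per well, plated overnight, then exposed to compounds for 5 hr at 37 C. Beta-lactamase reporter read with LiveBLAzer B/G FRET substrate after 2 hr at room temperature, 405 nm excitation, 460 and 530 nm emission.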

[12] = qHTS assay to identify small molecule agonists of the endoplasmic reticulum stress response signaling pathway - cell viability counter screen (AID 1159517)
Procedure, shortened: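 CellTiter-Glo was added to wells already read for beta-lactamase FRET, and luminescence was recorded 30 min later. Cells: ESRE-bla HeLa, 1,500 per well, compound exposure 5 hr at 37 C.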

[13] = qHTS assay to identify small molecule antagonists of the retinoid-related orphan receptor gamma (ROR-gamma) signaling pathway - cell viability counter screen (AID 1159520; active means well fitted curve in the direction sought with a large enough effect in the repeat runs; an effect the other way counts as inactive or inconclusive; further: nearly all actives have a fitted effect of over 50% in size)
Procedure, shortened: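 Tet-on ROR gamma CHO cells (1,000/well) were plated 4 hr, given compounds in DMSO for 2 hr at 37 C, then induced with 1 uM final doxycycline for 16 hr. Viability was read as ATP by CellTiter-Glo luminescence after 30 min.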

[14] = qHTS assay to identify small molecule agonists of the AP-1 signaling pathway - cell viability counter screen (AID 1159525); further: nearly all actives have a fitted effect of over 55% in size
Procedure, shortened: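 ME-180 AP-1-bla, 2500 cells/well, Opti-MEM + 0.5% dialyzed FBS; overnight 37 °C; cpd 15-pt titration, 5 h 37 °C; CellTiter-Glo 30 min RT; luminescence read; normalised to TOAB and DMSO controls.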

[15] = qHTS assay to identify small molecule agonists of the AP-1 signaling pathway (AID 1159526)
[16] = qHTS assay to identify small molecule agonists of the peroxisome proliferator-activated receptor delta (PPARd) signaling pathway - cell viability counter screen (AID 743211; active means well fitted curve in the direction sought with a large enough effect in the repeat runs; an effect the other way counts as inactive or inconclusive; further: nearly all actives have a fitted effect of over 55% in size)
Procedure, shortened: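 Viability was measured as CellTiter-Glo luminescence (30 min, room temperature) in the same wells as the beta-lactamase readout. GeneBLAzer PPARd UAS-bla HEK293H cells received compound after 5 h plating and were incubated 17 h at 37 C.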

[17] = target: Vitamin D3 receptor (Homo sapiens) (UniProt P11473); test: qHTS assay to identify small molecule agonists of the vitamin D receptor (VDR) signaling pathway (AID 743222)
Vitamin D3 receptor (Homo sapiens), sequence (P11473 whole entry, looked up): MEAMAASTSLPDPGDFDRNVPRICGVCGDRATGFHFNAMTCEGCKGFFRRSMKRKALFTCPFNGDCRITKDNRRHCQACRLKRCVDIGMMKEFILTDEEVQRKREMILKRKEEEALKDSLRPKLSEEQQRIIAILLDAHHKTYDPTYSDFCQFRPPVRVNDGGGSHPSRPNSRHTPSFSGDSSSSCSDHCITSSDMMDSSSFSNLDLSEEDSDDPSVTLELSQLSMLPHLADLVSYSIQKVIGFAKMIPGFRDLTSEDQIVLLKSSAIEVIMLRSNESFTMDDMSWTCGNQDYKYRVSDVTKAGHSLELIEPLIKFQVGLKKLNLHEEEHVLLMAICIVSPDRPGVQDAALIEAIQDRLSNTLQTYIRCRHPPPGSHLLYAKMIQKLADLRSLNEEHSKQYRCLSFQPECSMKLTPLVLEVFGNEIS
Procedure, shortened: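 VDR-bla cells plated 4 h at 37 C, then exposed to compounds for 16 h at 37 C. Beta-lactamase reporter activity measured by fluorescence after 2 h room-temperature loading with LiveBLAzer B/G FRET substrate.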

[18] = target: Vitamin D3 receptor (Homo sapiens) (UniProt P11473); test: qHTS assay to identify small molecule antagonists of the vitamin D receptor (VDR) signaling pathway (AID 743223; active means well fitted inhibition curve with a large enough effect in the signal ratio in the repeat runs, not every such curve was filed as active; the % refers to the signal ratio)
Procedure, shortened: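 Antagonist mode: compound added to VDR-bla cells alongside agonist 1alpha,25-dihydroxyvitamin D3 (3 nM final), incubation 16 h at 37C. Read-out is LiveBLAzer FRET fluorescence, 2 h at room temperature.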

[19] = qHTS assay to identify small molecule agonists of the farnesoid-X-receptor (FXR) signaling pathway - cell viability counter screen (AID 743218; active means well fitted curve in the direction sought with a large enough effect in the repeat runs; an effect the other way counts as inactive or inconclusive; further: nearly all actives have a fitted effect of over 45% in size)
Procedure, shortened: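 FXR-UAS-bla HEK 293T cells exposed to compounds for 16 h at 37C. Cytotoxicity read in the same wells by CellTiter-Glo luminescence after 30 min at room temperature, following the beta-lactamase FRET read.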

[20] = target: Nuclear receptor ROR-gamma (Homo sapiens) (UniProt P51449); test: qHTS assay to identify small molecule antagonists of the retinoid-related orphan receptor gamma (ROR-gamma) signaling pathway (AID 1159521; active means well fitted curve in the direction sought with a large enough effect in the repeat runs; an effect the other way counts as inactive or inconclusive)
Procedure, shortened: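 Antagonist read-out: drop in luminescence (ONE-Glo) from an RORE-LUC reporter in CHO cells with doxycycline-inducible ROR-gamma; 2 hr compound pretreatment, 1 uM doxycycline, 16 hr incubation at 37 C.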

Measured: Potency

Peroxisome proliferator-activated receptor delta (Homo sapiens), sequence (Q03181 whole entry, looked up): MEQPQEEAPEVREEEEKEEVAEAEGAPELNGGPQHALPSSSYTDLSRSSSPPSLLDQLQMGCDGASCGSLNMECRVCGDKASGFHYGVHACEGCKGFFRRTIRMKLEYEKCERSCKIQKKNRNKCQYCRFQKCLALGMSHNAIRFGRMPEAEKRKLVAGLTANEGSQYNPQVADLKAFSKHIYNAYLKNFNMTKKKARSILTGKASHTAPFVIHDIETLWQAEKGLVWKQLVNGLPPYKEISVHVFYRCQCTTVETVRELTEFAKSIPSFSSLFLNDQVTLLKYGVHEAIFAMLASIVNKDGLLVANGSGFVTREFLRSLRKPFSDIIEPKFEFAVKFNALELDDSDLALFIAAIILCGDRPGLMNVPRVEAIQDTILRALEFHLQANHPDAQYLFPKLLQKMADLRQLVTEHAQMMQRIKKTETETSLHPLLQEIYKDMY

N#CC(Cl)(Cl)Cl
inactive: [1] | [2] | [3] | [4] | [5] | [6] | [7] | [8] | [9] | [10] | [11] | [12] | [13] | [14] | [15]

COc1cccc(C(=O)NN(C(=O)c2cc(C)cc(C)c2)C(C)(C)C)c1C
inactive: [16] | [1] | [3] | [6] | [17] | [18] | [7] | [9] | [10] | [11] | [12] | [13] | [14] | [15]

CC1(C(=O)Nc2ccc(O)c(Cl)c2Cl)CCCCC1
inactive: [1] | [2] | [3] | [19] | [5] | [17] | [9] | [10] | [11] | [12] | [13] | [20]

Cc1cc(C)c(C(=O)P(=O)(C(=O)c2c(C)cc(C)cc2C)c2ccccc2)c(C)c1
inactive: [16] | [1] | [2] | [3] | [4] | [5] | [6] | [18] | [8] | [9] | [10] | [11] | [12] | [13] | [14] | [15]

OC(c1ccc(F)cc1)(c1cncnc1)c1ccccc1Cl (stereo unspecified)
inactive: [16] | [1] | [2] | [3] | [19] | [6] | [7] | [8] | [9] | [10] | [11] | [12] | [13] | [14] | [15]

O=C(O)c1cccc(Cl)c1
inactive: [1] | [2] | [3] | [4] | [5] | [6] | [17] | [18] | [7] | [8] | [9] | [10] | [11] | [12] | [13] | [14] | [15]

[O]=[Cd]
inactive: [16] | [1] | [3] | [6] | [17] | [7] | [8] | [9] | [10] | [11] | [12] | [13] | [20]

CCN(CC)CCOC(=O)C(C)(c1ccccc1)c1ccccc1
inactive: [16] | [1] | [2] | [3] | [19] | [6] | [7] | [8] | [9] | [10] | [11] | [12] | [13] | [14] | [15]

OC(c1ccccc1)(c1ccccc1)C1CCNCC1
inactive: [16] | [2] | [4] | [19] | [5] | [6] | [7] | [9] | [10] | [11] | [12] | [13] | [14] | [15]

CCCCCCBr
inactive: [16] | [6] | [17] | [18] | [8] | [9] | [10] | [11] | [12] | [13] | [14] | [15]

ClC(Cl)C(Cl)Cl
inactive: [16] | [2] | [4] | [19] | [5] | [6] | [18] | [7] | [8] | [9] | [10] | [11] | [12] | [13] | [14] | [15]

CNC(=O)Oc1c(C(C)(C)C)cc(C)cc1C(C)(C)C
inactive: [16] | [1] | [2] | [3] | [4] | [19] | [5] | [6] | [17] | [18] | [7] | [9] | [10] | [11] | [12] | [13] | [14] | [15]

Cc1nc(N)nc(N)n1
inactive: [16] | [1] | [3] | [19] | [6] | [17] | [18] | [7] | [8] | [9] | [10] | [11] | [12] | [13] | [14] | [15]

ClCC(Cl)(Cl)Cl
inactive: [16] | [1] | [2] | [3] | [4] | [5] | [6] | [17] | [18] | [7] | [8] | [9] | [10] | [11] | [12] | [13] | [14] | [15]

CC(Cl)(Cl)[N+](=O)[O-]
inactive: [16] | [1] | [2] | [3] | [19] | [6] | [17] | [18] | [7] | [9] | [10] | [11] | [12] | [13] | [14] | [15]

Clc1ccccc1N1CCNCC1
inactive: [16] | [1] | [2] | [3] | [19] | [6] | [7] | [8] | [9] | [10] | [11] | [12] | [13] | [14] | [15]

O=C1OC(=O)C2C1C1(Cl)C(Cl)=C(Cl)C2(Cl)C1(Cl)Cl (stereo unspecified)
inactive: [16] | [1] | [2] | [3] | [4] | [19] | [5] | [6] | [17] | [7] | [8] | [9] | [10] | [11] | [12] | [13] | [14] | [15]

ClC(Cl)Br
inactive: [16] | [1] | [2] | [3] | [19] | [6] | [17] | [7] | [8] | [9] | [10] | [11] | [12] | [13] | [14] | [15]
